Records with an inconclusive call do not appear. Values without a mark were called inactive. The source made the active and inactive calls. The call rests on the fitted dose curve; in most records, active means well fitted inhibition curve with a large enough effect in the repeat runs; inconclusive means weak or mixed curves; inactive means no such curve, though single readings can be large or run the other way.
On the % scale 0 is the no-effect control and ±100 the full control effect; potency means the concentration at half of the fitted maximal effect.

Chain of Cytochrome P450 2C9 (Homo sapiens) (P11712 whole entry, looked up): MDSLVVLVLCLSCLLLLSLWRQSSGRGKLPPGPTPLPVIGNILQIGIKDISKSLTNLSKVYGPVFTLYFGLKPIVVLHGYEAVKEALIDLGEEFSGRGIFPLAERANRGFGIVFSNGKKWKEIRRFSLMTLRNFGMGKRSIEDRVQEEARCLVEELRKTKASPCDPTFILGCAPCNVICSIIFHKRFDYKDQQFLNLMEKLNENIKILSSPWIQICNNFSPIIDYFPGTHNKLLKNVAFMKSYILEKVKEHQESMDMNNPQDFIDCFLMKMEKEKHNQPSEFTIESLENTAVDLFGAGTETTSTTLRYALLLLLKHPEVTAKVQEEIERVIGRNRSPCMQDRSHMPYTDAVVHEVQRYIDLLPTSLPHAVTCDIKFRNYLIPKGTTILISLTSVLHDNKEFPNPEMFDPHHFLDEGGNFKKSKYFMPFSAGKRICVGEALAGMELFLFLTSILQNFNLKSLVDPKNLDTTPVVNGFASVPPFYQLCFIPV

The target of this assay is Cytochrome P450 2C9 (Homo sapiens) (UniProt P11712). Kind of assay: Cytochrome P450 Family 2 Subfamily C Member 9 (CYP2C9) small molecule antagonists: luciferase reporter qHTS assay (AID 1671198). Further: nearly all actives have a fitted effect of over 50% in size. Particulars: P450-Glo CYP2C9 enzyme assay, luciferin luminescence; series mostly up to 115 µM; activity change, negative = inhibition: at the top concentration. In a few lines:
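P450-Glo proluciferin substrate with CYP2C9 enzyme; 10 min RT preincubation, then NADPH regeneration 1 h at 37C; luciferin detection reagent 20 min RT, luminescence in relative luminescence units.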
Regarding `CCCCCCCC/C=C\CCCCCCCC(N)=O`, the “activity change, negative = inhibition” value was -11.9%.

Turning to `C#CCOC(=O)[C@@H](C)Oc1ccc(Oc2ncc(Cl)cc2F)cc1`, the Potency is 31.6 µM (active).

On to `CCOC(=O)[C@H](CCc1ccccc1)N[C@H]1CCc2ccccc2N(CC(=O)O)C1=O`, for which the Potency was 8.71 µM (active).

Consider `CCCCCC/C=C/C=O`, for which the Potency was 63.3 µM (active).

For the compound `Nc1cnn([C@@H]2O[C@H](CO)[C@@H](O)[C@H]2O)c(=O)n1`, the “activity change, negative = inhibition” value is 8.47%.

For `NC1CCN(c2nc3c(cc2F)c(=O)c(C(=O)O)cn3-c2ccc(F)cc2F)C1` (configuration not stated), the “activity change, negative = inhibition” value was 0.228% [at 53 µM].

Turning to `CC(C)(C)C(=O)OCOP(=O)(COCCn1cnc2c(N)ncnc21)OCOC(=O)C(C)(C)C`, the “activity change, negative = inhibition” value was -7.77% [at 53 µM].

In the case of `COC(=O)CSc1cc(N=c2sc(=O)n3n2CCCC3)c(F)cc1Cl`, the Potency is 8.94 µM (active).

Regarding `COCCCCCCCCOCCC[Si](C)(O[Si](C)(C)C)O[Si](C)(C)C`, the Potency is 35.6 µM (active).

On to `Cc1c(Cn2ccnc2)c2ccccc2n1CCC(=O)O`, for which the Potency is 3.09 µM (active).

For `Cc1nc2ccccc2n1Cc1ccc(Cl)cc1`, the Potency was 13.8 µM (active).

Turning to `CN1CCC(=C2c3ccccc3CCc3sccc32)CC1`, the “activity change, negative = inhibition” value was -2.03% [at 53 µM].

`O=C(CCN1CCN2CCCC2C1)N1c2ccccc2Sc2ccc(Cl)cc21` (configuration not stated): the activity change, negative = inhibition is 11.9% [at 23.6 µM].

As to `CCN(CC)CCNC(C(=O)OCCC(C)C)c1ccccc1` (configuration not stated), the “activity change, negative = inhibition” value is 8.89% [at 53 µM].

Consider `COc1ccc([C@@H]2Sc3ccccc3N(CCN(C)C)C(=O)[C@@H]2OC(C)=O)cc1`, for which the “activity change, negative = inhibition” value is -12.7% [at 53 µM].

On to `CCCCOC(=O)c1ccccc1C(=O)OCC(CC)CCCC` (configuration not stated), for which the Potency is 12.6 µM (active).

With `CC(=O)O[C@H]1C[C@@H]2CC[C@@H]3[C@H](CC[C@@]4(C)[C@H]3C[C@H]([N+]3(C)CCCCC3)[C@@H]4OC(C)=O)[C@@]2(C)C[C@@H]1N1CCCCC1`, the “activity change, negative = inhibition” value is -2.45% [at 53 µM].

Source of the values: PubChem BioAssay (Tox21).
